# PubChem BioAssay AID504848 (National Center for Advancing Translational Sciences (NCATS), 2011)
# Out of some 2,300 compounds screened, about 1,400 (61%) were called active. Roughly 29% stayed inconclusive and do not appear here. So high a share suggests a set chosen from earlier hits. The list shows a part of the results. Values without a mark were called inactive. Calls follow the shape of the dose curve; as a rule, active = well fitted inhibition curve with a large enough effect; inconclusive = small, poorly fitted or top-dose-only effect, or effect the other way; inactive = no such curve, though single readings can be large or run the other way.
# Test: Confirmation screen for delayed death inhibitors of the malarial parasite plastid, 96 hour incubation; also: nearly all actives have a fitted effect of over 60% in size
# Conditions: P. falciparum luciferase growth in erythrocytes; series mostly up to 28.7 µM; activity change, negative = inhibition: at the top concentration
# Description: The goal of this screen is to discover new antimalarial compounds that act by inhibiting the development of the apicoplast in the malarial parasite Plasmodium falciparum. The biochemical processes that make this organelle essential for erythrocytic stage parasites are not well understood. However, antibiotics, such as azithromycin and tetracycline, which target the apicoplast translational machinery, have a potent antimalarial effect. […] We have developed a cell-based assay that measures parasite growth based on the expression of an integrated copy of a firefly luciferase reporter. To detect small molecules that cause this "delayed death phenotype, erythrocytes infected with the luciferase-expressing parasites were incubated with compounds for either one or two generations, corresponding to 48 and 96 hours, respectively. Compounds that inhibit parasite growth in the second generation, but not the first, should be enriched in antimalarials that target the apicoplast. Growth inhibition is detected by a decrease in luciferase activity. MLPCN Grant: R21 NS059500 Assay Provider: David Fidock and Eric Ekland, Columbia University Keywords: NIH Roadmap, MLPCN, MLI, MLSMR, qHTS, NCGC, qHTS, malaria, luciferase, viability
# Four microliters of culture medium (RPMI 1640 with 0.5% w/v Albumax (GIBCO), 24 mM sodium bicarbonate and 10 ug/mL gentamycin) were dispensed by a Multi-drop Combi into white solid 1536-well plates (Grenier) and 23 nL compound was added by a pin tool. Four microliters of infected erythrocytes (2% hematocrit, 0.1% parasitemia final concentration) in culture medium were dispensed and the plates incubated for 96 hours at 37 C in 5% CO2. Two microliters of luciferase detection reagent was added and luminescence was detected by a ViewLux (PerkinElmer) reader
# % is scaled to controls: 0 for no effect and ±100 for the full control effect; potency is read from the fitted curve at half-maximal effect.
Compound,"activity change, negative = inhibition [%]",Potency
COC(=O)c1c(NC(=O)c2cccc(N3C(=O)CCC3=O)c2)sc2c1CCN(C(C)=O)C2,,11.2 µM (active)
COc1ccc(/C=C2\CN(Cc3ccccc3)C/C(=C\c3ccc(OC)c(O)c3)C2=O)cc1O,,0.708 µM (active)
CN(C)c1ccc(NC(=S)NC23CC4CC(CC(C4)C2)C3)cc1,,1.58 µM (active)
Cc1oc(-c2ccccc2F)nc1CS(=O)(=O)CC(=O)NCCCN1CCN(C)CC1,-10.7,
COc1ccc2cc3cc(C(=O)Nc4ccc5c(c4)OCO5)oc3nc2c1,,0.891 µM (active)
COc1ccc(-c2c(C(C)=O)c(C)n(C)c2C)cc1,,10 µM (active)
Cc1cccc(C)c1NC(=O)CCCn1nc(C)c2c(C)n(-c3ccccc3)nc2c1=O,,10 µM (active)
COc1ccc(/C=C2\N=C(SC)N(c3ccccc3OC)C2=O)cc1,,12.6 µM (active)
COc1ccc2c(C)cc(Sc3nnnn3-c3ccccc3)nc2c1,,15.8 µM (active)
O=C(N/N=C/c1cccn1-c1ccc([N+](=O)[O-])cc1)c1cccnc1,,11.2 µM (active)
CCOc1ccccc1CNC(=O)CN1C(=O)CSc2ccc(S(=O)(=O)N3CCOCC3)cc21,,8.91 µM (active)
COc1cc(/C=C2\COC/C(=C\c3ccc(O)c(OC)c3)C2=O)ccc1O,,3.55 µM (active)
O=C(/C=C/c1ccccc1)/C=C/c1ccccc1,,2.51 µM (active)
CCOC(=O)NC(=O)COC(=O)c1ccc(O)cc1,13.7,
CCN(CC)S(=O)(=O)c1cccc(NC(=O)c2cc(-c3cccs3)nn2-c2ccccc2)c1,,12.6 µM (active)
CN(C)S(=O)(=O)c1cccc(NC(=S)N/N=C/c2cc(Br)ccc2O)c1,,3.98 µM (active)
OCCNC(=S)Nc1ccc(Cl)c(Cl)c1,,2.24 µM (active)
CC(C)C[C@H](NC(=O)c1nc[nH]c1C(=O)N1CCN(C(=O)OC(C)(C)C)CC1)C(=O)OC(C)(C)C,,15.8 µM (active)
CC(NC(=O)CCl)c1ccccc1Br (stereo not drawn),,0.794 µM (active)
CCN(CC)CCn1c2c(c(SCC(=O)Nc3nc4ccccc4s3)nc1=O)CCCC2,,2 µM (active)
CCOc1cc(/C=C/C(=O)Nc2ccc(C(=O)NCCN(CC)CC)cc2)ccc1OCC(C)C,,2 µM (active)
COc1ccc(CN2CCN(C(=O)c3ccc(CNS(=O)(=O)c4ccc(C)cc4)cc3)CC2)c(OC)c1OC,,11.2 µM (active)

Compound,"activity change, negative = inhibition [%]",Potency
CC(=O)Nc1sc2c(c1-c1nc3ccccc3s1)CCN(C(C)C)C2,,0.316 µM (active)
Nc1nnnn1/N=C/C(Br)=C/c1ccccc1,,12.6 µM (active)
Cc1ccc(C2(C)NC(=O)N(CC(=O)N3CCN(S(=O)(=O)c4cccc(F)c4)CC3)C2=O)cc1 (stereo not drawn),,7.08 µM (active)
Cc1cc(=O)oc2c1ccc1oc(/C(=N/O)c3ccccc3)c(C)c12,,4.47 µM (active)
COc1ccc(C(C)=O)cc1CSc1nc2ccccc2c(=O)n1-c1ccccc1C,,7.94 µM (active)
CC(C)N1CCC(N2CCN(Cc3ccc(-c4ccc(Cl)cc4)o3)CC2CCO)CC1 (stereo not drawn),,5.01 µM (active)
O=Nc1c(-c2c(O)[nH]c3cc(Br)ccc23)[nH]c2ccccc12,,3.16 µM (active)
CN(C)c1ccc2nc3ccc(=[N+](C)C)cc-3sc2c1,,0.0631 µM (active)
O=C(NC1CCCC1)c1ccc([N+](=O)[O-])s1,,10 µM (active)
COc1ccc(C(=O)Nc2c(N)nc(SCC(=O)Nc3ccc(NC(C)=O)cc3)[nH]c2=O)cc1OC,,12.6 µM (active)
CN1CCN(C(=O)c2cc(COc3c(F)cccc3F)on2)CC1c1ccccc1 (stereo not drawn),-16,
CC(C)NC(=O)c1onc(CSc2cccc3ccccc23)c1C(=O)O,-18.8,
COc1cc2c(cc1OC)[C@@H](NC(=O)C(C)C)[C@H](OCc1ccccc1)C2,-82.6,
CCOc1ccccc1CNC(=O)c1cc2oc3ccccc3c2n1C,,12.6 µM (active)
C[C@H]1CN=C2N(CCNC(=O)CCC3CCCCC3)[C@H](Cc3ccc(O)cc3)CN21,,6.31 µM (active)
Cc1ccc(C(=O)NC2CCCCC2)cc1S(=O)(=O)N1CCCC1,,10 µM (active)
Cc1c(Cl)ccc2c(C(=O)O)cc(-c3ccccc3)nc12,8.29,
Cn1c(=O)[nH]c(=O)c2c1nc(SCCN1CCCCC1)n2CCCc1ccccc1,,5.01 µM (active)
Cc1ccc2nc(CNC(=O)C3CCC(=O)N(Cc4ccccc4F)C3)cn2c1 (stereo not drawn),,11.2 µM (active)
CSCCC(NC(=O)c1ccccc1Cl)C(=O)N1CCN(C(c2ccccc2)c2ccccc2)CC1 (stereo not drawn),,3.98 µM (active)
O=[N+]([O-])c1cncc([N+](=O)[O-])c1Nc1cccc(O)c1,,12.6 µM (active)
CO[C@@H]1[C@@H](OC2OC(C)C(OC3CC(C)(O)C(OC(=O)CC(C)C)C(C)O3)C(N(C)C)C2O)[C@@H](CC=O)C[C@@H](C)C(=O)/C=C\C2O[C@H]2C[C@@H](C)OC(=O)C[C@H]1OC(C)=O (stereo partly drawn),,1.78 µM (active)

Compound,"activity change, negative = inhibition [%]",Potency
O[C@@H](c1cc(C(F)(F)F)nc2c(C(F)(F)F)cccc12)[C@H]1CCCCN1,,0.178 µM (active)
O=C(NC1CC1)C1=C[C@@H](C2CCCCC2)C[C@@H](OCc2ccc(CO)cc2)O1,,10 µM (active)
CN(C)c1ccc(CN(C(=O)c2ccccc2Br)C2CCS(=O)(=O)C2)cc1 (stereo not drawn),,14.1 µM (active)
NC(=S)Nn1c(-c2ccccc2)nc2ccccc2c1=O,24.6,
CC[C@@H](C)C(NC(=O)OC(C)(C)C)c1cn([C@@H](CCCCNC(=O)OC(C)(C)C)C(=O)N2CCN(C(=O)OC(C)(C)C)CC2)nn1 (stereo partly drawn),,1.26 µM (active)
CCc1ccc(C(=O)NNc2ccc(C)c(Cl)c2)cc1,-10.3,
Cc1onc(NC(=O)c2ccc([N+](=O)[O-])o2)c1Br,,11.2 µM (active)
Cc1ccc(S(=O)(=O)N2CCN(C(=O)c3ccc(Br)o3)CC2)c(C)c1,,6.31 µM (active)
Cc1cccc(N/N=C(\C(N)=O)C2=NC(C)(C)Cc3ccccc32)c1,,3.98 µM (active)
CCOC(=O)C(Cc1ccccc1)C(=O)Nc1cccc2ccccc12 (stereo not drawn),,5.01 µM (active)
O=c1[nH]c(=O)n(Cc2ccco2)c2c1C(C(F)(F)F)(C(F)(F)F)N=C(CCc1ccccc1)N2,,6.31 µM (active)
C=CCN1C(=O)[C@@H]2Cc3c([nH]c4ccccc34)C(c3ccc(O)cc3)N2C1=S (stereo partly drawn),,12.6 µM (active)
CCOc1ccc2nc(C)cc(Nc3cccc([N+](=O)[O-])c3)c2c1,,2 µM (active)
O=C(Nc1ccc(F)cc1)c1ccc(CN2CCc3ccccc3C2)cc1,,12.6 µM (active)
COc1ccc(CCn2c(C(C)C)nc3c(c(=O)c4ccccc4n3C)c2=O)cc1,,3.16 µM (active)
Brc1ccc(/C=N/Nc2ncnc3c2cnn3Cc2ccccc2)cc1,,3.55 µM (active)
CN1CC2=Cc3ccccc3OC23Oc2ccccc2C=C3C1,,3.16 µM (active)
O=C(c1ccco1)N1CCN(C2c3ccccc3-c3ccccc32)CC1,,12.6 µM (active)
CSc1nnc2c3ccccc3n(CCc3ccccc3)c2n1,,15.8 µM (active)
Fc1cc2nc(-c3ccncc3)[nH]c2cc1F,,3.16 µM (active)
CCc1noc(C)c1C(=O)NC1CC(C)(C)Cc2c1cnn2-c1ccccc1 (stereo not drawn),,12.6 µM (active)
CCNc1nc(NCC)n2c(SCC(=O)Nc3ccccc3F)nnc2n1,,11.2 µM (active)

Compound,"activity change, negative = inhibition [%]",Potency
CCCSc1nc2c(cnn2-c2ccccc2)c(=O)[nH]1,-11.6,
CCN(CC)S(=O)(=O)c1cc(NC(=O)C(C)OC(=O)c2[nH]c(C)c(C(C)=O)c2C)ccc1C (stereo not drawn),,1.78 µM (active)
CCOc1ccccc1NC(=O)/C(C#N)=C/c1cccnc1,,12.6 µM (active)
CC1=C(C(=O)NC2CC(C)(C)Cc3c2cnn3-c2ccc(C)cc2)OCCO1 (stereo not drawn),,11.2 µM (active)
N#C/C(=C\c1ccc(-c2ccc(C(=O)O)cc2)o1)C(=O)Nc1ccc(F)cc1,,10 µM (active)
COc1ccccc1-n1c(=S)[nH]c2c(sc(=S)n2-c2ccc(C)cc2C)c1=O,,3.16 µM (active)
CN(C)S(=O)(=O)c1cccc(NC(=O)CSc2cccc3cccnc23)c1,,7.94 µM (active)
O=C(Nc1ccc(F)cc1F)c1ccc2c(c1)[nH]c(=O)n2Cc1ccc(F)cc1,,14.1 µM (active)
O=C(CSc1nc2ccccc2c(=O)n1Cc1ccc(C(=O)NC2CC2)cc1)NCc1ccco1,,7.08 µM (active)
CN(C(=O)CN1C(=O)CCSc2ccc(S(=O)(=O)N3CCCC3)cc21)c1ccccc1,,7.94 µM (active)
COc1ccc(N(CC(=O)N/N=C/c2cccnc2)S(=O)(=O)c2ccccc2)c(OC)c1,,6.31 µM (active)
Cc1cc(C(C)(C)C)cc(C)c1CCNC(=O)c1ccc[n+]([O-])c1,,12.6 µM (active)
CCCN1CCc2c(sc3nc(SCC)n(-c4ccc(OC)cc4)c(=O)c23)C1,,0.316 µM (active)
Cc1ccc(-n2nnnc2Sc2nc([N+](=O)[O-])nn2C)cc1C,,3.16 µM (active)
CCc1ccccc1Nc1nc(N)nc(COC(=O)CCNS(=O)(=O)c2ccccc2)n1,,12.6 µM (active)
Cc1ccc(NC(=O)c2nnn(CC(=O)Nc3ccc4c(c3)OCO4)c2N)cc1C,0.181,
CC1CCC/C=C/C(=O)c2c(O)cc(O)cc2CC(=O)O1 (stereo not drawn),,5.01 µM (active)
Cn1nnnc1Sc1ncnc2scc(-c3ccsc3)c12,,3.98 µM (active)
CC(NC(=O)c1cc2sccc2n1C)c1ccc2c(c1)OCCO2 (stereo not drawn),-11.1,
CC(c1ccco1)N(C(=O)c1cc(Cl)cc(Cl)c1)c1ccccn1 (stereo not drawn),,12.6 µM (active)
CC1CCCN(Cc2c(O)ccc3c(=O)c(-c4nc5ccccc5s4)c(N)oc23)C1 (stereo not drawn),,0.316 µM (active)
CCC(=O)N1CCc2cc(Br)cc(S(=O)(=O)NCc3ccco3)c21,,12.6 µM (active)
